Bioassay records as filed in PubChem.
TSHR ag – TSH receptor (human) agonism. P16473. HEK293-CNG-TSHR cells (CNG channel as cAMP sensor), membrane potential dye, cAMP. Potency, µM (series often up to 57.1 µM), inactives show at the highest dose activation, usual class: activators. 73,000 tested, 0.48% active; active = well fitted activation curve with a large enough effect in the main read-out, with a control signal flat, not every such curve was filed as active; inconclusive = small, poorly fitted or top-dose-only effect, or a change in a side signal; inactive = no such curve, though single readings can be large or run the other way; % of control where 0% means no effect;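 also: the control signal comes from parental cells without the receptor; potency is read from the fitted curve at half-maximal effect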
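cAMP rise detected as CNG-channel membrane depolarization by fluorescent dye (emission 590 nm), 30 min after compound, following 60 min dye loading containing 100 uM RO 20-1724 at room temperature. Cells: TSHR/CNG HEK 293, with parental CNG HEK 293 as control.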
FLuc inh – firefly luciferase inhibition; purified firefly luciferase, luminescence, 8 min; P08659; 72,000 tested, 2.2% active; Potency, µM (series often up to 57.1 µM), for inactives: top-dose activity change, negative = inhibition, most hits filed as inhibitors; also: potency is read from the fitted curve at half-maximal effect; % is scaled to controls: 0 for no effect and ±100 for the full control effect; nearly all actives have a fitted effect of over 40% in size
Target sequence (P08659 whole entry, looked up): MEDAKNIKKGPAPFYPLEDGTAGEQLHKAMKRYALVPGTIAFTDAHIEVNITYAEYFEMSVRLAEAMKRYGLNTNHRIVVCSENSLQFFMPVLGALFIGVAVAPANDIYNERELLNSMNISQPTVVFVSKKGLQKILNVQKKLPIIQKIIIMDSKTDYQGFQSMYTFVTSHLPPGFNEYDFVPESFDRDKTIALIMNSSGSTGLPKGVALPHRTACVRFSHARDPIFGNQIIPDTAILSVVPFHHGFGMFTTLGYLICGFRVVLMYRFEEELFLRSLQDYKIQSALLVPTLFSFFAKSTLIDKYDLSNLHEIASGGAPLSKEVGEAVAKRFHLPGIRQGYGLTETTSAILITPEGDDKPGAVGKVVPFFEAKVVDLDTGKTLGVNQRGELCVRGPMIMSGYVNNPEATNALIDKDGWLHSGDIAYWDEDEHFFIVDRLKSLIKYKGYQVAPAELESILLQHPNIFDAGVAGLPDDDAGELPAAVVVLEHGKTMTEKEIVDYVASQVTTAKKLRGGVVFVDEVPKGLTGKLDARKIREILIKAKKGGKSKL
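qHTS concentration-response profiling: light output of P. pyralis luciferase with luciferin and 10 uM ATP, imidazole buffer pH 7.2. Read by luminescence after 8-min room-temperature incubation.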
Tau fil binding – tau filament binding | recombinant tau filaments, thioflavin S fluorescence, 15 h; filaments grown with octadecylsulfate alongside compound | Potency, µM (highest dose often 57.1 µM), without a hit: at the highest dose activity change, negative = inhibition | 71,000 tested, 2% active | AID 596;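 also: potency is read from the fitted curve at half-maximal effect; % is scaled to controls: 0 for no effect and ±100 for the full control effect; actives lower thioflavin S fluorescence by blocking filaments or displacing dye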
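ThS-based fibril read: tau 1 uM final, inducer ODS 30 uM final, 37 C for 15 h, ex 450/em 510 nm.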
15-hLO inh – blocks human 15-lipoxygenase activity. P16050. purified 15hLO-1, xylenol orange hydroperoxide absorbance. Potency, µM (series often up to 57.1 µM), for inactives: top-dose activity change, negative = inhibition, most hits filed as inhibitors. 74,000 tested, 1.4% active. AID 887; also: potency is read from the fitted curve at half-maximal effect; % is scaled to controls: 0 for no effect and ±100 for the full control effect; nearly all actives have a fitted effect of over 55% in size
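Purified human 15hLO-1 (40 nM) in 25 mM Hepes pH 7.5, 0.01% Triton X-100, preincubated 15 min RT with compound, then 50 uM arachidonic acid for 6 min. Hydroperoxide read by ferrous/xylenol orange, 30 min; 573/405 nm absorbance ratio gave progress.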
PK Bst – alters activity of Bacillus stearothermophilus pyruvate kinase | purified pyruvate kinase, luminescence ATP production; ribose 5-phosphate activator present at AC10 | AID 361 | 51,000 tested, 1.2% active | Potency, µM; in the data active = potency below about 11 µM; inconclusive = mostly about 12 µM to 25 µM;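 the screen sought inhibitors and activators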;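 also: potency is read from the fitted curve at half-maximal effect; scaled between full activation by ribose 5 phosphate and full inhibition by luteolin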
HEK293 cAMP ctrl – counter-screen for TSHR agonists: cAMP increase in parental HEK293. 73,000 tested, 2.5% active. Potency, µM (highest dose often 57.1 µM), for the others: at the top dose activation, usual class: activators. parental HEK293 CNG cAMP sensor, membrane potential fluorescence; also: potency is read from the fitted curve at half-maximal effect; % of control where 0% means no effect; nearly all actives have a fitted effect of over 55% in size
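Parental HEK 293 cells stably expressing a cAMP-gated CNG channel were loaded with membrane potential dye containing 100 uM RO 20-1724 for 60 min. Compound added for 30 min; depolarization read as fluorescence intensity at 590 nm.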
HEK293 cAMP cnt – TSHR-independent cAMP elevation, counter-screen | shares compounds with TSHR ag | parental HEK293 CNG biosensor, cAMP membrane potential fluorescence | activity change, negative = inhibition, % at 32.9 µM | 150 tested, under 10 active | AID 953
* = called active by the depositor; i = inactive; ? = inconclusive; . = no result given; [ ] = another dose, or the depositor's remark. Only some compounds are listed: those with a hit (about 7.8% of all), similar ones and a draw of the others. Unless noted, calls follow the shape of the dose curve; as a rule, active = well fitted curve in the direction sought with a large enough effect; inconclusive = small, poorly fitted or top-dose-only effect, or another doubt; inactive = no such curve, though single readings can be large; an effect the other way counts as inactive or inconclusive.

SMILES | TSHR ag | FLuc inh | Tau fil binding | 15-hLO inh | PK Bst | HEK293 cAMP ctrl | HEK293 cAMP cnt
Cc1ccc(C)c(Cn2c(C(C)O)nc3ccccc32)c1 (stereo not drawn) | 3.98µM* | -0.5% | 14.0% | 20.5% | >57 | 17.9% | -2.8
O=S(=O)(c1ccccc1)N1CCC2(CCN(c3ccccc3)CC2)CC1 | 13.3% | 1.1%[11.4 µM] | ? | -7.6% | . | 10.8% | .
Cc1ccccc1OC1C=CC(C#Cc2ccc(Br)cc2)OC1CO (stereo not drawn) | -0.7%[11.4 µM] | . | . | -12.3%[11.4 µM] | . | -5.3%[11.4 µM] | .
COCCn1c(=O)c(-c2ccc(F)cc2)nc2cnc(OC)nc21 | -0.1% | 0.1%[11.4 µM] | -1.9% | 9.7% | . | 13.9% | .
COc1ccc(-c2ccc(-c3noc(C)n3)c(OC)n2)cc1 | 3.16µM* | -6.1% | 38.4% | -14.9% | >57 | 20.7% | 8.5
O=C(CSc1nc2c(c(=O)[nH]1)CCCC2)Nc1ccc(Cl)cc1F | 14.9% | 0.2% | -4.3% | 4.5% | >57 | 10.3% | .
COc1ccc(F)cc1S(=O)(=O)n1cc(C)nc1-c1ccccc1 | 6.9% | -1.7% | 2.4% | 12.0% | >57 | 3.8% | -53.5[25.6 µM]
CC1(C)c2ccccc2N2CC(=O)NC21/C=C/c1ccco1 (stereo not drawn) | 2.51µM* | -3.1% | ? | ? | >57 | 12.4% | 9.7
COc1ccc(N2CCN(c3oc(COc4ccc(Cl)cc4)nc3C#N)CC2)cc1 | . | 2.4%[25.5 µM] | . | . | >25.6 | . | .
Cc1ccc(-n2nc(-c3ccc(N)cc3)cc2N)cc1 | -21.7% | -0.7% | 7.94µM* | -1.9% | . | -5.7% | -9.0[25.6 µM]
NC(=O)c1nsc(C(=O)N(CC(=O)NCc2ccc3c(c2)OCO3)C2CCCC2)c1N | 12.6µM* | 0.1% | -3.5% | 4.1% | >57 | 12.8% | 7.5
CC1(C)N(O)CC(c2cccs2)=[N+]1[O-] | -0.4%[11.4 µM] | 1.2% | 9.2%[11.4 µM] | 11.4%[11.4 µM] | . | -0.7%[11.4 µM] | .
O=C(O)CC[C@@]1(c2ccccc2)NC(=O)NC1=O | 6.3%[11.4 µM] | 0.0%[11.4 µM] | -7.4%[11.4 µM] | 2.9%[11.4 µM] | . | 8.6%[11.4 µM] | .
CC1(C)c2ccccc2N2CCC(=O)NC21/C=C/c1ccco1 (stereo not drawn) | 3.16µM* | -3.1% | ? | ? | >57 | 16.9% | 13.4
